The results in this text go back to PubChem BioAssay AID720664 (National Center for Advancing Translational Sciences (NCATS), 2013).

Inconclusive results are not listed. Active and inactive are the calls of the source. Calls follow the shape of the dose curve; as a rule, active = well fitted inhibition curve with a large enough effect; inconclusive = small, poorly fitted or top-dose-only effect; inactive = flat fitted curve, though single readings scatter.

Galactokinase (Homo sapiens), sequence (P51570 whole entry, looked up): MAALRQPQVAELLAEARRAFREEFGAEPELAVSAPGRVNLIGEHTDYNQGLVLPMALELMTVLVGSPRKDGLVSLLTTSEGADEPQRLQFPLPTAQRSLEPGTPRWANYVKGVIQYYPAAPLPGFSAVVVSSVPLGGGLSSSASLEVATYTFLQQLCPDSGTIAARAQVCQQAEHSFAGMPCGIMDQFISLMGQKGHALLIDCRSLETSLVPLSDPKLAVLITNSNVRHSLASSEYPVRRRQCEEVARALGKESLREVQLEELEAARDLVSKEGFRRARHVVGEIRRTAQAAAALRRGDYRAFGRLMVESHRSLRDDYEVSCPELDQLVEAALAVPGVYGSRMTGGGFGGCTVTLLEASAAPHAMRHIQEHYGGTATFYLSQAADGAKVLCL

The experiment has as its target Galactokinase (Homo sapiens) (UniProt P51570). Kind of experiment: qHTS for Inhibitors of Human Galactokinase (GALK): SAR round 3. As to conditions: ADP detection luminescence, 1 h; series mostly up to 57.5 µM; activity change, negative = inhibition: at the top concentration. The text has this: Inherited deficiency of galactose-1-phosphate uridyltransferase (GALT) can result in a potentially lethal disorder called Classic Galactosemia (OMIM 230400). Several lines of evidence indicate that an elevated level of galactose-1-phosphate (gal-1-p), the product of galactokinase (GALK), is a major, if not sole, pathogenic mechanism in patients with classic galactosemia. Therefore, finding inhibitors of GALK is a potential novel therapy for this inherent metabolic disease and is the long term goal of this project. Active compounds observed in the qHTS GALK assay (AID: 1868) were cherry picked and re-screened for validation. GALK (provided by Kent Lai) was assayed using ATP and D-(+)-Galactose (Sigma-Aldrich cat# G0750) as substrates. Promega ADP-Glo technology was used to detect the ADP product formed after the kinase reaction. Kinase reactions with and without GALK were used as negative and positive controls together with Protein Tyrosine Phosphatase CD45 inhibitor (EMD Bioscience cat# 540215) which is shown to inhibit GALK activity. Decrease in activity corresponds to inhibition of the enzyme, the desired outcome for this assay. NIH Molecular Libraries Probe Production Network [MLPCN] NIH Chemical Genomics Center [NCGC] Grant: MH085689-01 PI Name: Kent Lai, University of Utah
Three uL/well of ATP-buffer solution (35 uM ATP, 20mM HEPES pH8.0, 5 mM MgCl2, 60 mM NaCl, 1 mM DTT, 0.01% BSA final concentration) was dispensed into 1536-well, assay plates (Greiner, solid white medium-binding plates) with Aurora Discovery BioRAPTR Flying Reagent Dispenser (FRD; Beckton-Dickenson). Compound and control solution (23 nL) was transferred to the assay plate using the Kalypsys 1536-pin tool apparatus. One uL/well GALK-galactose solution (5 nM GALK, 100 uM galactose, 20 mM HEPES pH8.0, 5 mM MgCl2, 60 mM NaCl, 1 mM DTT, 0.01% BSA final concentration) was then added using the FRD yielding a total kinase reaction volume of 4 uL/ well. After 1 hour of room temperature incubation, 4 uL Kinase-Glo Plus reagent was added for a final assay volume of 8 uL/well. Luminescence was detected with the ViewLux plate reader (Perkin Elmer, Waltham, MA) after 2 min incubation using a 1 sec exposure time and 2x binning.
In the case of `CCCc1ccc(NC(=O)c2ccc3c(c2)NC(=O)CS3)cc1`, the “activity change, negative = inhibition” value was 3.14% (inactive).

Regarding `Cn1cc(Br)c(C2N=C(Nc3nc4ccccc4o3)NC3=C2C(=O)CCC3)n1` (centres undefined), the Potency was 9.68 µM (active).

For the molecule `Cc1cccc2nc(NC3=NC(c4[nH]ncc4Cl)C4=C(CCCC4=O)N3)oc12` (centres undefined), the “activity change, negative = inhibition” value is -0.192% (inactive).

As to `Cn1cc(Cl)c(C2N=C(Nc3nc4ccccc4o3)NC3=C2C(=O)CCC3)n1` (centres undefined), the Potency was 12.2 µM (active).

On to `CC1=C(C(=O)Nc2nccs2)C(c2ccccc2Br)N=C(Nc2nc3ccccc3o2)N1` (centres undefined), for which the “activity change, negative = inhibition” value was -26.6% (inactive).

As for `CC1=C(C(=O)Nc2nncs2)C(c2nn(C)cc2Cl)N=C(Nc2nc3ccccc3o2)N1` (centres undefined), the Potency was 17.2 µM (active).

As to `Cc1ccc2nc(NC3=NC(c4[nH]ncc4Cl)C4=C(CCCC4=O)N3)oc2c1` (centres undefined), the “activity change, negative = inhibition” value is 13.9% (inactive).

On to `O=C1CCCC2=C1C(c1[nH]ncc1Cl)N=C(Nc1nc3ccc(F)cc3o1)N2` (centres undefined), for which the “activity change, negative = inhibition” value was 0.665% (inactive).

With `CC(=O)Nc1ncc(S(=O)(=O)N2CCOCC2)s1`, the “activity change, negative = inhibition” value is -1.9% (inactive).
